Bioassay records deposited in PubChem by National Center for Advancing Translational Sciences (NCATS).
AmpC inh no detg – AmpC beta-lactamase inhibition without detergent. P00811. AmpC nitrocefin hydrolysis, absorbance 480 nm, 0.0001% Triton. 330,000 tested, 0.52% active. Potency, µM (top dose mostly 57.1 µM), inactives show at the highest dose activity change, negative = inhibition, usual class: inhibitors; active = well fitted curve in the direction sought with a large enough effect; inconclusive = small, poorly fitted or top-dose-only effect, or another doubt; inactive = no such curve, though single readings can be large; an effect the other way counts as inactive or inconclusive;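 note: potency is the fitted concentration of half-maximal effect; plate controls were no compound for no effect and no enzyme for full effect; nearly all actives have a fitted effect of over 20% in size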
Target sequence (P00811 whole entry, looked up): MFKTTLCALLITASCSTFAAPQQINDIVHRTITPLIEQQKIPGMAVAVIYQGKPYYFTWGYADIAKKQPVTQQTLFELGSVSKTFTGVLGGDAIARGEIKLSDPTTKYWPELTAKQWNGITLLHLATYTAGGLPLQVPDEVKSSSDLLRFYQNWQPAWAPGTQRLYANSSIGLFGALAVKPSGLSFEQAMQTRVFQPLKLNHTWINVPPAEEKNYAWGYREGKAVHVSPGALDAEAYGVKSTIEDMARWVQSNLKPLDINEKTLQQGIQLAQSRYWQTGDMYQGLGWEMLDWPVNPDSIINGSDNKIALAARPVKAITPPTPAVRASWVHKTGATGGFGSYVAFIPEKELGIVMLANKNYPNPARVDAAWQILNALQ
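AmpC (5.3 nM in the dispensed reagent) in 20 mM phosphate pH 7.0 with 0.01% (detergent screen) or 0.0001% Triton X-100 was preincubated with compounds for 15 min at room temperature. Nitrocefin was then added from an 800 uM solution, and hydrolysis was followed at 480 nm.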
Shiga toxin inh – inhibitors of Shiga toxin in Vero cells; 290,000 tested, 9.2% active; Vero cells, Shiga toxin protein synthesis inhibition reporter; inhibition, % at 38.7 µM; AID 2315; in the data active = inhibition mostly above about 28%, no sharp cut-off; inactive = mostly below about 43%; note: 0% is about no effect
NS1 inh – blocks influenza NS1 protein function | Potency, µM (titrated, usually from 46.1 µM), inactives show at the highest dose activity, positive = more growth | 270,000 tested, 0.4% active | AID 2326; note: potency is the fitted concentration of half-maximal effect; actives are rising curves; nearly all actives have a fitted effect of over 50% in size
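OD600 was taken as the measure of yeast growth restored by compound in an NS1-expressing S. cerevisiae strain. Cells had been washed out of glucose medium and diluted 1:100 into galactose -URA medium, pH 6.0.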
CHX counter – counter-screen hit for Shiga toxin inhibitors, cycloheximide | cell reporter, cycloheximide protein synthesis inhibition counterscreen | max response, % | 300,000 tested, 12% active | AID 2314; in the data active = max response mostly above about 13%, no sharp cut-off; inactive = mostly below about 14%; note: read at 38.3 µM for the half of the compounds with a filed dose; 0% is about no effect
AmpC detergent – inhibitors of E. coli AmpC beta-lactamase with detergent. AmpC hydrolysis of nitrocefin, absorbance 480 nm, 0.01% Triton. P00811. 370,000 tested, 0.041% active. Potency, µM (titrated, usually from 114 µM), for the others: top-dose activity change, negative = inhibition, hits mostly inhibitors; active = well fitted curve in the direction sought with a large enough effect; inconclusive = small, poorly fitted or top-dose-only effect, or another doubt; inactive = no such curve, though single readings can be large; an effect the other way counts as inactive or inconclusive;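 note: potency is the fitted concentration of half-maximal effect; 0% = no-compound wells and -100% = no-enzyme wells; nearly all actives have a fitted effect of over 25% in size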
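20 mM phosphate pH 7.0 + 0.01% (detergent screen) or 0.0001% Triton X-100; 5.3 nM AmpC reagent; cpd preinc 15 min RT; nitrocefin (800 uM stock) to start; A480 q20 s × 4 min; Activity was normalised to no-enzyme and no-compound control wells.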
NS1 inh valid – influenza NS1 function inhibition validation | shares compounds with NS1 inh | influenza NS1 function cell assay, 15-point titration | activity change, negative = inhibition, % at 32.9 µM | 1,400 tested, under 10 active; note: 0% is about no effect
The depositor's hits bear a star; ? = inconclusive; / = no result shown. Only a selection was taken, and hits are over-represented in it overall. Unless noted, calls come from the whole dose curve.

SMILES	AmpC inh no detg	Shiga toxin inh	NS1 inh	CHX counter	AmpC detergent	NS1 inh valid
Cc1ccc(CCC(=O)NCc2ccccc2)o1	21.9%	-8.0	5.01µM*	17.9	8.9%	0.7
COC(=O)C(NC(=O)c1ccc(F)cc1)(Nc1ncc(S(=O)(=O)c2ccc([N+](=O)[O-])cc2)s1)C(F)(F)F (stereo unspecified)	8.91µM*	-14.9	7.94µM*	1.0	-13.6%	13.9
COc1ccc(OC(=O)c2ccncc2)cc1	-12.3%	-14.5	?	5.8	-8.6%	-2.5
Cc1ccc(C(O)Cn2cc([N+](=O)[O-])nc2C)cc1 (stereo unspecified)	-2.3%	-1.8	?	-2.1	0.0%	7.7
Cc1ccc(NC(=O)CN2C(=O)S/C(=C\c3cc(C)n(-c4cccc(C(=O)O)c4)c3C)C2=O)cc1	-30.0%	-0.5	11.2µM*	0.5	-8.9%	7.4
O=C1C(=O)N(CCCN2CCOCC2)C(c2ccc([N+](=O)[O-])cc2)/C1=C(/O)c1ccc2c(c1)OCO2 (stereo unspecified)	-15.8%	-4.5	6.7%	14.7	-11.9%	/
O=C(CCn1c(=O)c2ccccc2n(Cc2cccc([N+](=O)[O-])c2)c1=O)N1CCc2ccccc2C1	-14.2%	-13.4	5.01µM*	0.6	-18.9%	9.3
Cc1cccc(Cl)c1NNC(=O)Nc1c([N+](=O)[O-])c(C)nn1C	-2.5%	14.0	-3.6%	0.7	3.7%	/
Cc1ccc(CNC(=O)c2ccc3c(c2)CCN3S(=O)(=O)c2ccc(Br)cc2)cc1	/	/	/	/	12.0%	/
COc1cc(OC)c2c(c1C(CCN1CCCC(C)C1)c1ccc(N(C)C)cc1)OC(=O)CC2c1ccc(N(C)C)cc1 (stereo unspecified)	/	-11.0	/	-3.4	/	/
O=S(=O)(Nc1ccc(O)c(Sc2nc3ccccc3s2)c1)c1cccc2ccccc12	-18.1%	-1.4	20µM*	10.8	3.5%	-9.5
CCOC(=O)c1c(C)[nH]c(C(=O)/C(C#N)=C/c2ccc(OCC)cc2)c1C	-31.5%	13.1	3.98µM*	8.3	-13.2%	-21.2
CC1Cc2nc(SCC(=O)Nc3ccc4c(c3)OCO4)n(Cc3ccccc3)c(=O)c2S1 (stereo unspecified)	-26.6%	83.4*	11.2µM*	55.9*	-7.8%	31.2
O=C(O)c1ccc(C2Nc3ccccc3-c3nnc(SCc4ccc(Cl)cc4)nc3O2)cc1 (stereo unspecified)	/	/	/	/	20.2%	/
O=C(Nc1ccccc1N1CCOCC1)c1ccc(Br)o1	-19.3%	-17.2	-13.8%	10.4	4.6%	/
COc1ccc(CN2C(=O)CC(=O)NC2=O)cc1	-23.8%	-15.1	3.55µM*	-9.7	?	26.1
Nc1cc(S(N)(=O)=O)ccc1SSc1ccc(S(N)(=O)=O)cc1N	/	/	8.4%	/	/	/
COc1ccc(-n2cnc3cc(NCc4ccccn4)ccc32)cc1	-2.8%	43.4	-16.5%	9.3	-14.0%	/
O=C(Cc1c(F)cccc1Cl)NNC(=O)c1ccccc1Cl	-10.7%	/	/	/	-2.2%	/
CC(C)Oc1ccccc1C1CC(=O)Nc2c1c(=O)n(C)c(=O)n2C (stereo unspecified)	-8.4%	-7.2	3.1%	-4.7	?	/
CCS(=O)(=O)Nc1ccc(C2=NN(C(=O)c3ccccc3)C(c3cccs3)C2)cc1 (stereo unspecified)	-31.1%	0.4	2.0%	-0.3	?	/
CCOC(=O)c1c(NC(=O)C(C)NCc2ccco2)sc2c1CCC(C)C2 (stereo unspecified)	28.4%	2.0	-66.3%	0.4	4.2%	/
Cc1ccc(NC(=O)c2cnn(-c3ccccc3)c2C)cc1C	-28.2%	38.9	-42.7%	15.5	-9.6%	/
CCC(CC)NCc1ccc(OC)cc1OC	2.4%	-7.5	?	-1.3	?	-12.7
Cc1ccc(NC(=O)COC(=O)C2CSC3(C)CCC(=O)N23)cc1S(=O)(=O)N1CCOCC1 (stereo unspecified)	29.3%	-12.7	-2.4%	9.1	0.2%	/
Oc1c(Cl)cc(CN(Cc2cc(Cl)c(O)c(Cl)c2)C2CCCCC2)cc1Cl	/	/	-15.5%	/	/	/
COc1cccc(OC)c1C(=O)Nc1nc(-c2ccccc2)cs1	-12.6%	/	12.6µM*	4.4	5.1%	-16.3
Cc1cccc(NS(=O)(=O)c2cccc(C(=O)Nc3cccc(C(=O)O)c3)c2)c1	-23.9%	-20.5	2.24µM*	-1.9	-6.2%	31.4
